Compound activity from PubChem BioAssay.
USP28 inh: human USP28 deubiquitinase inhibition; Q96RU2; purified USP28, Ub-rhodamine cleavage fluorescence, 30 min; inhibition, % at 25 µM; 3% of 47,000 active; AID 1645857
Target sequence (Q96RU2 whole entry, looked up): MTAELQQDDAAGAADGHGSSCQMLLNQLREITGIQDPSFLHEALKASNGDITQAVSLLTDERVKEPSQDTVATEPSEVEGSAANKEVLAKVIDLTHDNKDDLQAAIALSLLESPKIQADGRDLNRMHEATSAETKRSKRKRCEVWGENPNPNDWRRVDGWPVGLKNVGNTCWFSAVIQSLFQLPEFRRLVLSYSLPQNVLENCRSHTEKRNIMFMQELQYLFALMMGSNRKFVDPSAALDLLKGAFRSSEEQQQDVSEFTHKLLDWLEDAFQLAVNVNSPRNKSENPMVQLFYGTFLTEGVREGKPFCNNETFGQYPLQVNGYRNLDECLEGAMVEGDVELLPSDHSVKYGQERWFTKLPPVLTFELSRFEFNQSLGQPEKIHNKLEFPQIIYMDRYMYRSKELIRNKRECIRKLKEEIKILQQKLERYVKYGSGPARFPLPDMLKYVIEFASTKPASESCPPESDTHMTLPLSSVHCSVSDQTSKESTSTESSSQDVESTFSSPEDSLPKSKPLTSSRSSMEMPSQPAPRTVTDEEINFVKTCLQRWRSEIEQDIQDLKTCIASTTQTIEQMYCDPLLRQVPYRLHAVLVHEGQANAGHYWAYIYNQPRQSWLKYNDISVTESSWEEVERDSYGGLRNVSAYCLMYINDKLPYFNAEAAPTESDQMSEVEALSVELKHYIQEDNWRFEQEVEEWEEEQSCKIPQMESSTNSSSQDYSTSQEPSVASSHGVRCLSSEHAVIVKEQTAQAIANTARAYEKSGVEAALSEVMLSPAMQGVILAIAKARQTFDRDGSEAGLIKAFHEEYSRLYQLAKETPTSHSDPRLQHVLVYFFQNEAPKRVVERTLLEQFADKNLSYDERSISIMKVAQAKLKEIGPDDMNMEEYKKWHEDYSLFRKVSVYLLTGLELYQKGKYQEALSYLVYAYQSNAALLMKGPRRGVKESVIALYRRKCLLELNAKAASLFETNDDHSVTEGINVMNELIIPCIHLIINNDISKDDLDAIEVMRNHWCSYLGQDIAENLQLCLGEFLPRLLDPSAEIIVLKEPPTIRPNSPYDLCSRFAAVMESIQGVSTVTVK
USP10 inh: inhibitors of human USP10 deubiquitinase. 1.1% of 47,000 active. Q14694. purified USP10, Ub-rhodamine fluorescence, 60 min. inhibition, % at 20 µM
USP30 block: inhibitors of human USP30 deubiquitinase; Q70CQ3; purified USP30, Ub-rhodamine cleavage fluorescence; inhibition, % at 25 µM; 5.3% of 47,000 active; AID 1645860
USP17 inh: human USP17-like deubiquitinase inhibition; 6.5% of 47,000 active; inhibition, % at 50 µM; A8MUK1; purified USP17, Ub-rhodamine cleavage fluorescence, 3 h
USP8 inh: inhibitors of human USP8 deubiquitinase; 4.2% of 47,000 active; AID 1645853; purified USP8, Ub-rhodamine cleavage fluorescence, 30 min; P40818; inhibition, % at 20 µM
Numbers without * were called inactive; i = inactive; / = no result given. Compounds with a hit are over-represented: about 13% of the library has one in this group of screens. Cut-off read from the data, not from the text of the source: active = inhibition above about 30%; inactive = the rest.

SMILES	USP28 inh	USP10 inh	USP30 block	USP17 inh	USP8 inh
Cc1c(-c2noc(-c3cccnc3)n2)nnn1-c1ccccc1	0.4	-1.1	-4.4	0.2	0.6
Cc1cc(F)ccc1NC(=O)c1cnc2ccccc2n1	-14.4	-2.3	10.4	-13.1	-269.9
Cc1cc(C)nc(C2CN(C(=O)CN3CCCCCC3=O)CCO2)n1 (stereo unspecified)	-3.8	-0.3	9.8	-1.0	-0.8
COc1cc(C(=O)NCc2ccc(-c3nc4cnccc4o3)cc2)cc(OC)c1OC	6.3	0.5	2.2	11.4	17.8
CCc1ccc(-n2c(=O)c3ccccc3n(CC(=O)N3CCCC3)c2=O)cc1	4.1	1.5	6.3	7.6	-1.4
O=C(c1ccccc1)N1CCC(c2cccc(Cc3cccc(F)c3)n2)CC1	43.3*	6.4	4.1	4.1	-9.9
Cc1ccc2c(c1)CCCN2C(=O)c1c(C)nn(-c2ccccc2)c1C	-20.2	-3.4	-126.2	-27.4	-25.9
CCC(CO)Nc1ncnc2c1oc1nc(CC(C)C)c3c(c12)CCC3 (stereo unspecified)	-0.7	0.0	8.8	-15.3	5.0
CC(=O)N1CCn2c(c(C(=O)Nc3ccc(Cl)cc3)c3cccnc32)C1	-13.1	-8.2	-25.5	-6.4	15.6
COc1cccc(-n2cnc3cc(C(=O)NC4CC4)ccc3c2=O)c1	-4.3	1.5	-13.7	72.7*	92.2*
CC(C)(C)c1nc(SCc2nc(N)nc(Nc3ccccc3)n2)n[nH]1	-14.2	-0.5	-20.2	-21.8	-2.2
Cc1ccn(CCC(=O)N2Cc3ncc(C)n3CC2c2ccccc2)n1 (stereo unspecified)	2.6	-2.1	-2.7	-3.1	3.5
Cn1cccc1C(=O)Nc1cnn(-c2ncc(N3CCCC3)cn2)c1	-17.4	-3.2	-108.9	31.4*	-7.2
O=c1[nH]c(C2CCN(S(=O)(=O)c3ccc(S(=O)(=O)NC4CC4)cc3)CC2)nc2c1nnn2Cc1cccc(Cl)c1	37.9*	31.8*	41.7*	25.0	14.2
CC(Sc1n[nH]c2nc3ccccc3n12)C(=O)Nc1ccc2c(c1)OCCO2 (stereo unspecified)	26.3	-4.0	-9.1	38.7*	-4.8
COc1ccc(C(C(=O)NC2CCCCC2)N(C(=O)Cc2c[nH]c3ccccc23)C2CC2)c(OC)c1 (stereo unspecified)	5.9	7.5	9.0	/	-69.5
Cc1cc(NC(=O)c2ccc3c(=O)n4c(nc3c2)CCCCC4)no1	25.1	0.0	31.2*	23.1	2.1
COc1ccc(C2C3=C(CC(c4ccco4)CC3=O)Nc3ccccc3N2C(=O)C(F)(F)F)cc1 (stereo unspecified)	-0.2	6.1	-8.6	-0.2	13.9
C[C@]12C(=O)N(Cc3ccco3)CC(=O)N1CC(c1ccc(Br)cc1)c1c2[nH]c2ccccc12 (stereo partly specified)	6.9	-1.1	-53.1	34.0*	-14.6
COc1ccc(C[C@H](N)C(=O)NC2C(CO)OC(n3cnc4c(N(C)C)ncnc43)C2O)cc1 (stereo partly specified)	-6.3	1.2	24.4	-18.6	1.3
COc1cccc(NC2=NS(=O)(=O)c3ccccc32)c1	23.4	1.5	41.3*	40.8*	23.0
Cc1cccc(S(=O)(=O)Nc2ccc(-c3cn4ccc(C)nc4n3)cc2)c1	-6.4	-3.9	-17.2	0.9	-1.9
Cc1ccc(NS(=O)(=O)c2cc(C(=O)N3CCCC3)n(C)c2C)cc1C	10.2	0.6	18.3	1.0	11.3
COc1ccc(-c2noc(NCc3ccccc3F)n2)cc1OC	8.2	1.6	9.2	11.2	3.6
CCc1ccccc1NC(=O)CSc1nnc(-c2ccccn2)n1-c1ccc(C)cc1	7.8	5.1	35.3*	2.4	10.2
SMILES	USP28 inh	USP10 inh	USP30 block	USP17 inh	USP8 inh
COc1cccc(N2CCN(c3ccc4nnc(CCC(=O)NCc5ccco5)n4n3)CC2)c1	-5.0	-7.7	1.8	-0.1	-8.5
C(=C\c1nc(-c2cccc(-c3ccn[nH]3)c2)no1)/c1ccco1	-29.7	-13.4	-177.5	-4.9	35.4*
CCCCn1c(=O)c(CCC(=O)OCC(=O)Nc2ccc3c(c2)OCCO3)nc2ccccc21	61.5*	-0.2	-3.9	-12.1	-2.8
Cc1ccc(C(=O)CCC(=O)Nc2ccc(F)c(Cl)c2)cc1	-200.2	-7.3	i	-148.9	-108.1
CN(C)S(=O)(=O)c1ccc(N2CCCC2)c(C(=O)Nc2ccc(-c3cn4ccsc4n3)cc2)c1	32.3*	-6.1	38.0*	52.0*	-3.4
O=C(NC1CCCC1)c1cccn1Cc1noc(-c2ccccc2)n1	11.2	2.8	25.4	16.1	32.3*
COc1cccc(N2CCN(c3ccc4nnc(CCC(=O)N5CCc6ccccc6C5)n4n3)CC2)c1	39.2*	8.4	47.8*	71.6*	11.0
CC1CCN(C(=O)CSc2nc(N)c3c4c(sc3n2)CN(C)CC4)CC1	-37.8	-13.5	-233.7	-37.0	-5.9
O=S(Cc1ccc2nonc2c1)c1cccs1 (stereo unspecified)	9.5	0.3	17.4	0.6	-1.8
O=C(CSc1ccc2nnc(-c3cccc(F)c3)n2n1)c1ccccc1	-11.2	-1.7	-22.0	30.4*	-8.1
CC(C)n1ncc2c(C(=O)NCCc3ccc(F)cc3)cc(C3CC3)nc21	41.5*	-1.1	-24.2	-0.1	-1.8
CC(NCCc1ccc(Cl)cc1)c1nc2scc(-c3ccccc3)c2c(=O)[nH]1 (stereo unspecified)	-3.7	5.3	-24.4	35.0*	-16.7
COCCCn1c(C(=O)NCCC(C)C)cc2c(=O)n3ccccc3nc21	21.0	2.2	34.2*	32.2*	2.4
CN(C)c1nc(C(=O)N2CCN(c3ccccc3)CC2)nc2c1cnn2C	-0.8	-1.2	1.2	-3.1	1.0
CC(=O)N1CCc2cc(S(=O)(=O)NC(Cc3ccccc3)C(=O)Nc3cccc(Cl)c3C)ccc21 (stereo unspecified)	70.3*	54.8*	67.0*	36.3*	47.3*
O=C(Cn1cc(C(=O)C2CCCCC2)c2ccccc21)Nc1ccccc1C(F)(F)F	1.3	7.4	15.1	13.5	24.8
Nc1ncc(CN2CCC3(CC2)Nc2ccccc2C2=NCCN23)cn1	-4.6	-6.8	-6.8	-1.3	0.2
O=C(CSc1n[nH]c2nc3ccccc3n12)Nc1ccc2[nH]c(=O)[nH]c2c1	-3.9	10.3	-21.7	-2.9	69.9*
CC(OC(=O)c1c2c(nc3ccccc13)CCCC2)C(=O)Nc1ccc(N(C)C)cc1 (stereo unspecified)	-11.8	14.2	-56.1	40.5*	0.0
COCCN(C(=O)C1CC1)c1nc(-c2ccccc2)cs1	17.7	3.6	19.6	11.1	31.3*
Cc1cccnc1-n1c(C)c(C)c2c1ncn1nc(-c3ccccc3O)nc21	-97.9	-11.8	-431.5	-153.0	-12.7
COCCN(C)C(=O)c1ccc2nnc3ncn(CC(C)C)c3c2c1	-7.3	-1.1	-7.4	-2.1	-3.9
CC(=O)N1C[C@H](c2ccccc2)[C@H]2CN(C(=O)c3ccc(=O)[nH]c3)CC[C@H]21	14.7	2.5	30.3*	7.3	8.1
CCCCC/C=C/C(O)C(O)/C=C/c1ccc(Cl)c(O)c1CO (stereo unspecified)	6.2	-8.3	-63.7	30.9*	-77.5
CC(=O)OC1C2OC2C2=CC(=O)C3(CC2(C)C1C)OC3(C)CO (stereo unspecified)	7.9	-10.9	-40.2	12.8	-72.5
Cc1ccc(F)cc1S(=O)(=O)NCc1ccc(N2CCN(C)CC2)cc1	14.8	1.5	36.1*	16.0	-7.0
CC(C(=O)Nc1ccc(F)cc1)n1cnc2nc(N3CCCCC3)ncc2c1=O (stereo unspecified)	-94.9	-4.3	-111.7	-23.2	32.3*
